# In the library only some 5.5% were active in any assay of this set; here they are far more common.
# uPA generation = cell surface uPA generation inhibition | cell surface uPA generation assay, qHTS | Potency, µM (doses to about 38.3 µM), inactives show at the top dose activity change, negative = inhibition, most hits filed as inhibitors | 330,000 tested, 0.31% active | AID 540303; active = well fitted inhibition curve with a large enough effect; inconclusive = small, poorly fitted or top-dose-only effect; inactive = no such curve, though single readings can be large or run the other way; tested in mouse RAW 264.7 cells; note: % is set by controls: 0 for no effect and ±100 for the full control effect; nearly all actives have a fitted effect of over 55% in size
# BCR signal inh = inhibitors of chronic active B-cell receptor signaling; ABC-DLBCL IkBa-CBG/CBR reporter, luminescence ratio, 4 h; Potency, µM (doses to about 46.1 µM), for inactives: at the top dose activity change, negative = inhibition, actives largely listed as inhibitors; 340,000 tested, 0.05% active; active = well fitted inhibition curve with a large enough effect in the signal ratio, with a control signal flat, not every such curve was filed as active; inconclusive = small, poorly fitted or top-dose-only effect, or effect the other way, or a change in a side signal; the % refers to the signal ratio;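 note: plate controls were basal doxycycline-induced cells for no effect and cells given 10 µM MG132 for full effect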
#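 Compounds up to 46 uM were incubated four hours with TMD8 cells whose green CBG68 luciferase is fused to IkappaBalpha; red CBR luminescence normalised the signal, and concentration-effect curves were fitted to fusion, red and ratio data.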
# Mito fusion yeast = blocks mitochondrial division or promotes mitochondrial fusion; S. cerevisiae fusion-defective mutant growth rescue, CellTiterGlo 48 h; AID 485298; Potency, µM (titrated, usually from 46.1 µM), for the others: top-dose growth rescue (activation), actives largely listed as activators; 320,000 tested, 0.23% active; note: % of control where 0% means no effect; nearly all actives have a fitted effect of over 45% in size
#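 Growth-rescue viability read-out: after 48 h at the non-permissive 37C in glycerol/ethanol YPEG, yeast mitochondrial fusion mutants are measured by CellTiterGlo luminescence; compounds (23 nl pinned per well) restoring growth score as division inhibitors or fusion activators.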
# RORgamma inh = inhibitors of mouse ROR gamma transcriptional activity. P51450. Drosophila S2 Gal4-RORgamma UAS-luciferase reporter, 20 h. Potency, µM (top dose mostly 53.6 µM), without a hit: at the top dose activity change, negative = inhibition, hits mostly inhibitors. 310,000 tested, 5.4% active. AID 2551; note: % is set by controls: 0 for no effect and ±100 for the full control effect; nearly all actives have a fitted effect of over 60% in size
# Target sequence (P51450 whole entry, looked up, the tested form may be a part): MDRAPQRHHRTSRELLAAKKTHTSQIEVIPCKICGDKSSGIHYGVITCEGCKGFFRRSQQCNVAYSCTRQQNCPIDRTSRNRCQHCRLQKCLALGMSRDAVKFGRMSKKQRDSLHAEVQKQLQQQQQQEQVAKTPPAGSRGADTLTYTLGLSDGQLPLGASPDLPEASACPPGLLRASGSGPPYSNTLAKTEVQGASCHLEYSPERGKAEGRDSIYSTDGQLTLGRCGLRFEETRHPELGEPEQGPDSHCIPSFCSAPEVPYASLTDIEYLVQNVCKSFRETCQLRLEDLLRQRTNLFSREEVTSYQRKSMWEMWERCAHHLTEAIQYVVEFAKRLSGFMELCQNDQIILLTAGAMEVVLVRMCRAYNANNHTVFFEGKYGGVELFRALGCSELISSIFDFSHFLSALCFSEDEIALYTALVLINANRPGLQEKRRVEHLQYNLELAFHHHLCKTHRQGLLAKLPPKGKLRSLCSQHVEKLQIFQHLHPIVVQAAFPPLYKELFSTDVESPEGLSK
#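 Using a luciferase readout, inhibitors were identified by reduced reporter activity in Drosophila cells coexpressing a copper-inducible Gal4–ROR gamma fusion and UAS-driven Photinus luciferase, incubated 20 hr after 700 uM copper sulfate.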
# Gal4-VP16 FLuc = counter-screen for ROR gamma inhibitors: Gal4-VP16 reporter; Drosophila S2 Gal4-VP16 UAS-luciferase, luminescence, 20 h; Potency, µM (titrated, usually from 53.6 µM), for inactives: at the highest dose activity, negative = inhibition, hits mostly inhibitors; 310,000 tested, 3.5% active; AID 2546;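 note: Gal4-VP16 expression switched on by copper sulfate through the metallothionein promoter; % is set by controls: 0 for no effect and ±100 for the full control effect; nearly all actives have a fitted effect of over 50% in size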
# Integrin act MD = activates integrin-mediated alleviation for muscular dystrophy | alpha7betagal myoblasts, beta-gal FDG fluorescence, 48 h | Potency, µM (series often up to 38.3 µM), without a hit: at the highest dose activation, hits mostly activators | 350,000 tested, 0.064% active | AID 624291;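 note: 100% = response of the positive control SU9516; nearly all actives have a fitted effect of over 60% in size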
#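 alpha7betagal+/- myoblasts (passage 13, 250/well) treated 48 h at 37C with compounds at 1:260 dilution of DMSO stock. Lysed, then beta-galactosidase activity read as FDG fluorescence (ex 480/em 540) after 30 min, with pre-read for autofluorescence.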
# Starred values were filed as active, the others as inactive; ? = inconclusive; nt = no result shown; [ ] = another dose, or the depositor's remark. Unless noted, calls come from the whole dose curve; as a rule, active = well fitted curve in the direction sought with a large enough effect; inconclusive = small, poorly fitted or top-dose-only effect, or another doubt; inactive = no such curve, though single readings can be large; an effect the other way counts as inactive or inconclusive. Potency is the fitted concentration of half-maximal effect.
SMILES,uPA generation,BCR signal inh,Mito fusion yeast,RORgamma inh,Gal4-VP16 FLuc,Integrin act MD
O=C(O)c1cc2c(N3CCC(Cc4ccccc4)CC3)ncnc2s1,-2%,13%,-4%,1%,14%,-16%
Cc1ccc(S(=O)c2snnc2C)cc1 (stereo unspecified),-10%,?,-7%,4%,-6%,-55%
Cc1occc1-c1nc(-c2ccncc2)no1,-4%,?,10%,28%,4%,-3%
O=C(Nc1cccc(O)c1)c1cc(-c2ccccc2Cl)on1,-6%,?,10%,0.22µM*,1.3µM*,11%
COc1cccc(-c2c(C(=O)N/N=C/c3ccoc3)nnn2-c2nonc2N)c1,3%,?,2%,13µM*,?,0%
COc1cccc(N(C(=O)c2sc(C)nc2C)C(C(=O)NCC2CCCO2)c2ccccc2)c1 (stereo unspecified),16%,0%,-1%,-3%,-4%,-28%
CN(CC(=O)Nc1ccc(Cl)c(Cl)c1)C(=O)C1CCC1,-4%,6%,nt,nt,nt,-20%
CCOC(=O)N1CCN(C(=O)c2cccc(-n3c(=S)[nH]c4cc(Cl)ccc4c3=O)c2)CC1,nt,7%,0%,11µM*,-9%,-4%
CC(C)CNC(=O)CSc1ccc(Cl)cc1,-2%,?,2%,-5%,3%,-2%
Cc1ccnc(NC(=S)NC(=O)c2ccco2)c1,-19%,?,-11%,4.5µM*,?,-16%
CCC(=O)OCC(=O)Nc1cc([N+](=O)[O-])ccc1OC,5%,1%,?,2%,0%,-27%
Cc1cc(-c2nnc(SCC(=O)Nc3ccccc3Cl)n2C)no1,0%,-2%,-1%,3%,-5%,-3%
COc1ccc(-n2cc(C#N)c(=O)n(Cc3ccc(F)cc3)c2=O)cc1,-9%,?,4%,23%,-7%,6%
CCOC(=O)c1sc(NC(=S)NC(=O)c2cccc(OC)c2)nc1C,-9%,?,-7%,8.9µM*,?,1%
Cc1ccccc1NC(=S)NCc1ccc(Cl)cc1,-1%,15%,3%,2.8µM*,4µM*,-15%
CCOc1cccc(-c2c(C(=O)N/N=C/c3c(F)cccc3Cl)nnn2-c2nonc2N)c1,7%,?,2%,-2%,-4%,4%
C[C@H]1C(=O)N(S(=O)(=O)c2ccccc2[N+](=O)[O-])[C@H]1c1ccc(-c2ccccc2)cc1,nt,nt,nt,0%,9%,nt
COC(=O)/C(=C1/Oc2cc(C)oc(=O)c2S1)C(F)(F)F,-15%,-14%,13%,0.71µM*,1.1µM*,-8%
COc1cccc([C@@H]2Oc3ccc(OC)cc3C[C@H]2OC(=O)NS(=O)(=O)c2ccc(C)cc2)c1,nt,nt,nt,?,3%,nt
COCCNC(=S)NN=C1CCCCC1,0%,?,20%,13µM*,?,5%
Nc1ccc(-c2ccc3ccccc3n2)cc1,nt,nt,?,-20%,11µM*,nt
O=C(NC1CCCCC1)N1CCN(c2nc(-c3ccccc3)cs2)CC1,5%,4%,7%,11µM*,?,-14%
CC1CCN(CC2CCN(C(=O)NCc3ccccc3)CC2)CC1,nt,-9%,nt,nt,nt,nt
COc1ccc(/C=C/C(=O)c2ccccn2)cc1,-5%,?,11%,11µM*,11µM*,2%
COc1ccc(S(=O)(=O)NCCc2sc3nc(-c4ccc(C)cc4)nn3c2C)cc1C,nt,16%,nt,nt,nt,nt
SMILES,uPA generation,BCR signal inh,Mito fusion yeast,RORgamma inh,Gal4-VP16 FLuc,Integrin act MD
C[C@]12CCC3c4ccc(O)cc4CCC3[C@@H]1CCC2=O (stereo partly specified),nt,nt,nt,-16%[16.9 µM],6%[17 µM],nt
COc1ccc([C@]23Cc4ccccc4C(O2)C2=C(O3)C(=O)c3ccccc3C2=O)cc1,nt,18%[9.22 µM],0%[9.22 µM],0%[10 µM],-12%[10 µM],nt
COc1cc(/C=C(\C#N)C(=O)Nc2ccc3c(c2)OCCO3)ccc1O,10µM*,?,3%,?,?,0%
CC(C)N1CC(C(=O)Nc2ccc(Cl)c(Cl)c2)CC1=O (stereo unspecified),-8%,-1%,0%,-30%[1.91 µM],13%,3%
Cc1cc(C)c2c(N)c(C(=O)Nc3nccs3)sc2n1,-11%,?,4%,?,?,1%
O=C1OCC2=C1C(c1ccc3c(c1)OCO3)Sc1ccccc1N2 (stereo unspecified),1%,-2%,-9%,-23%,14µM*,-9%
CCCN1CN(CCc2ccccc2)CNC1=S,8%,-11%,-1%,1.1µM*,1.8µM*,0%
CN(C)CCCn1c(=S)[nH]c2sc3c(c2c1=O)CCCC3,-1%,1%,-10%,14µM*,?,14%
Cc1ccc2c(c1)N(C(=O)CCC(=O)Nc1ccccc1Cl)CC(C)O2 (stereo unspecified),20%,3%,4%,-15%,1%,2%
COc1ccc(OCC(=O)N2N=C(C)CC2(O)C(F)(F)F)cc1 (stereo unspecified),1%,1%,-1%,6.3µM*,?,-7%
CC1(C)CC(=O)c2c(oc3cc(O)c(O)cc23)C1,-10%,-15%,7%,-26%,-5%,-31%
COc1ccc(-c2cnnn2-c2ccc(NC(=O)c3ccccc3OC)cc2)cc1,nt,1%,nt,nt,nt,nt
O=C(c1ccc2c3c(cccc13)CC2)C1CCCN(C(=O)c2ccc[n+]([O-])c2)C1 (stereo unspecified),-8%,6%,-7%,4%,-8%,-21%
O=C(Cn1c(=O)n(CCC(=O)N2CCCCC2)c(=O)c2sccc21)NCc1ccccc1,4%,5%,9%,0%,-2%,-6%
Cc1ccc(NP(=O)(Nc2ccc(C)cc2)Nc2ccc(C)cc2)cc1,2%,-3%,-4%,12%,-15%,3.2µM*
O=C(O)CSc1nnc(NC(=O)c2ccc3c(c2)OCO3)s1,-15%,?,2%,13µM*,13µM*,-24%
COc1ccc(NC(=S)NC(=O)c2cc3ccccc3o2)c(OC)c1,4%,-6%,-3%,8.9µM*,-24%,13%
O=C(CSCc1ccccc1Cl)NNC(=S)Nc1ccccc1,-2%,-2%,-2%,16µM*,-7%,24%
O=C(COC(=O)C(c1ccccc1)c1ccccc1)NCc1ccco1,17%,?,2%,?,18µM*,0%
CCCn1c(C2CCCN2c2nc(C)cs2)nc2cc(Cl)c(Cl)cc21 (stereo unspecified),-10%,?,-4%,?,?,-1%
O=C(N/N=C/C(Br)=C\c1ccccc1)c1ccc2nc[nH]c2c1,-9%,?,0%,14µM*,7.9µM*,-32%
Cc1cc(F)ccc1S(=O)(=O)NCC(c1ccco1)S(=O)(=O)c1cccs1 (stereo unspecified),nt,3%,nt,nt,nt,nt

# Screening results (PubChem)
